In the library only some 28% were active in any assay of this set; here they are far more common.
CYP2C19 act = human CYP2C19 activators, primary screen, biochemical, luminescence; Cytochrome P450 2C19 (Homo sapiens), P33261; recombinant CYP2C19, luciferin-H EGE luminescence; active compounds read high; 0 = fully inhibited enzyme, 1 = untreated enzyme; activation factor at 5 µM; 96,000 tested, under 10 active; AID 1025, 2008;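 active means activation factor of at least 2 at 5 µM in the primary screen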
CYP2C9 inhib = blockers of cytochrome P450 2C9 activity – biochemical, luminescence, ADME assay, primary screen; inhibition, % at 5 µM; actives 20% (n = 96,000); CYP2C9 Supersomes, luciferin-H conversion; P11712;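 active means blocking of liver enzyme CYP2C9 beyond about 50% at 5 µM, limit read from the data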
Pyk2 oligo antag = antagonists of Pyk2 self-association, primary screen, Q293 cells, FERM NanoBiT luminescence, HTS; Protein-tyrosine kinase 2-beta (Homo sapiens), Q14289; active compounds read low; z-score (the deposit names both 25 µM and 10 µM); actives 0.83% (n = 99,000); AID 1347419, 2020;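 active means Z-score of -3 or lower, scaled per plate to the spread of control and sample wells; inactive means z-score above -3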;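 further: negative z-score means lost luminescence so less FERM oligomerization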
Target sequence (Q14289 whole entry, looked up): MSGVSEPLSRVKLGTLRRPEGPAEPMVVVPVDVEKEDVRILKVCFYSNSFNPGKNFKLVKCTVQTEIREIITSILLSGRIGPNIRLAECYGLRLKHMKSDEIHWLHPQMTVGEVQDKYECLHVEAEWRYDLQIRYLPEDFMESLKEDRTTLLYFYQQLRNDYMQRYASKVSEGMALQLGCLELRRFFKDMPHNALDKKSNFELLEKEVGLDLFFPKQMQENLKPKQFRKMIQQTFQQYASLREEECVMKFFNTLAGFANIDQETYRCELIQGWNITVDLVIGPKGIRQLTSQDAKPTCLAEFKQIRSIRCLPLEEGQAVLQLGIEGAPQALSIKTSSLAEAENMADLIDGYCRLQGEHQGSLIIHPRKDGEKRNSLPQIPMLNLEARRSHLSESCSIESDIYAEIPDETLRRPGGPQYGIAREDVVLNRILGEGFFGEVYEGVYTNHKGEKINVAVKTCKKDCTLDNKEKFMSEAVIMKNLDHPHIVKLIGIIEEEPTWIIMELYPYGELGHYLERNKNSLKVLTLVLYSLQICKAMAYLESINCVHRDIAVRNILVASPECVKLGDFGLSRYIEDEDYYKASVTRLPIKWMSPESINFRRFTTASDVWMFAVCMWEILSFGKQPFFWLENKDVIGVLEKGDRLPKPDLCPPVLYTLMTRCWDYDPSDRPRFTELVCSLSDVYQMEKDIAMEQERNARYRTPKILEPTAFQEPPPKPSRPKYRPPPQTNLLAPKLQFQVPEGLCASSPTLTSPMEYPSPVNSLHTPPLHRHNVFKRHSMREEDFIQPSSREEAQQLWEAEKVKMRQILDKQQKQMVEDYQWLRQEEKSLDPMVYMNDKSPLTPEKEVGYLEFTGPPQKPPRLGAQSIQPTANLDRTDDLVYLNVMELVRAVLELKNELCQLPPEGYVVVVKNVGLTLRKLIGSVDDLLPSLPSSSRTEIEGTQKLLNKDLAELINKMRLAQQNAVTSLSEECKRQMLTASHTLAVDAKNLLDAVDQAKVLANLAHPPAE
CYP2C9 act = human CYP2C9 activators, primary screen, biochemical, luminescence; recombinant CYP2C9, luciferin-H conversion; active compounds read high; factor 1 = untreated enzyme, 0 = blocked; activation factor at 5 µM; Cytochrome P450 2C9 (Homo sapiens), P11712; AID 1024, 2008; actives 1.4% (n = 96,000);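 active means activation factor of 2 or more for CYP2C9 at a 5 µM dose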
CYP2C19 inh = blockers of cytochrome P450 2C19 activity – biochemical, luminescence, ADME assay, primary screen | P33261 | CYP2C19 Supersomes, luciferin-H EGE luminescence, 30 min | inhibition, % at 5 µM | actives 21% (n = 96,000);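 active means CYP2C19 inhibition above a set limit at 5 µM in the primary screen, cut at about 50% in these data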
Hits are given with their value; – = inactive; · = no result given.

SMILES	CYP2C19 act	CYP2C9 inhib	Pyk2 oligo antag	CYP2C9 act	CYP2C19 inh
COc1ccc(OC)c(S(N)(=O)=O)c1	–	–	–	–	–
Cc1cccc(OCc2nnc(SCc3cc(=O)n4cc(Br)ccc4n3)o2)c1	–	90	–	–	92
Cc1ccnc2c(N3C(=O)C4C5c6ccccc6C(c6ccccc65)C4C3=O)cccc12 (stereo not drawn)	–	–	–	–	–
Cc1cccc(N2CCN(CC(=O)Nc3ccccc3[N+](=O)[O-])CC2)c1C	–	67.2	–	–	–
Cc1ccccc1NC(=S)N(C)C1(c2ccccc2Cl)CCCCC1=O (stereo not drawn)	–	–	–	–	69
Cc1cc(C)nc(N2CCC(C(=O)Nc3nnc(C)s3)CC2)n1	–	–	–	–	–
Cc1ccc(S(=O)(=O)N2CCN(c3cc4c(cc3[N+](=O)[O-])n(C)c(=O)n4C)CC2)cc1	–	80.6	–	–	75.8
CCN(CC(=O)NCc1ccc(F)cc1)CC(O)COCc1cccc(OC)c1 (stereo not drawn)	–	67	–	–	67
O=C(COC(=O)c1ccc(Cl)s1)c1cc2ccccc2o1	–	–	–	–	70
COC(=O)c1ccc(C2NC(C(=O)O)CS2)cc1 (stereo not drawn)	–	–	–	–	–
Cc1cccc(CCNC(=O)CCc2c(C)nc3ncnn3c2C)c1	–	–	–	–	–
Brc1ccc(OCc2ccccc2)c(CNCc2ccncc2)c1	–	84	–	–	99
Cc1ccccc1CSc1nc2c(c(=O)[nH]1)CCC2	–	63	–	–	–
COc1ccc(OC)c(NC(=O)Nc2cccc(Cn3cccn3)c2)c1	–	82.9	–	–	74.3
COc1cccc(N2CCN(CC(=O)Nc3nc4c(s3)CC(C)CC4)CC2)c1 (stereo not drawn)	–	53.1	–	–	–
Cc1c(NC(=O)C(Sc2ccccc2)c2ccccc2)cccc1[N+](=O)[O-] (stereo not drawn)	–	–	–	–	–
Cc1ccc(C(=O)CSc2nnc(COc3ccc(C#N)cc3)n2-c2ccccc2)cc1	·	·	–	·	·
O=C(COC(=O)C1CC(=O)N(Cc2ccco2)C1)c1ccc(OC(=O)c2ccccc2)cc1 (stereo not drawn)	·	·	–	·	·
CCCCCCn1c(N2CCC(C)CC2)nc2c1c(=O)[nH]c(=O)n2C	–	–	–	–	–
CS(=O)(=O)N(CC(=O)N1CCN(c2ccccc2F)CC1)c1ccc2c(c1)OCCO2	–	–	–	–	–
Cc1ccc(-n2sc3ccccc3c2=O)cc1S(=O)(=O)N1CCCCC1	–	89	·	–	–
Cc1cc(NC(=O)CSc2nc(C(C)C)nc3sc(C)c(C)c23)no1	–	53.6	–	–	–
COc1cc(NC(=O)CN2c3cccc4cccc(c34)S2(=O)=O)cc(OC)c1OC	–	–	–	–	–
O=C(Nc1ccc(N2CCOCC2)nc1)c1ccc(F)cc1	–	–	–	–	–
CCOc1ccccc1NC(=O)CCSc1nc2n[nH]c(C)c2c(=N)n1-c1ccccc1Cl	–	77	–	–	71
SMILES	CYP2C19 act	CYP2C9 inhib	Pyk2 oligo antag	CYP2C9 act	CYP2C19 inh
CCCn1c(=O)c(C(=O)Nc2nnc(CC)s2)c(O)c2ccccc21	–	–	·	–	–
O=C(c1ccco1)N1CCN(C(=O)c2cc3sccc3n2Cc2ccccc2)CC1	–	89	–	–	–
O=C(c1ccco1)N1CCN(c2nc3ccccc3c(=O)n2-c2ccccc2)CC1	–	67.1	–	–	–
Cc1noc(/C=C/N(C)C)c1S(=O)(=O)N(C)CC(=O)NC1CCCCC1	–	62.2	–	–	–
CCOC(=O)N1CCC(NC(=O)c2cccc3c2C(=O)N(Cc2cccnc2)C3)CC1	–	56.5	–	–	–
COc1ccc(COC(=O)c2ccc(N3CCCC3=O)cc2)cc1F	–	61	–	–	–
COc1ccc(C(=O)Nn2c(SCC(=O)NCc3ccco3)nc3ccccc3c2=O)cc1	–	80.3	–	–	–
CCOC(=O)c1[nH]c(C)c(C(=O)OC(C)C(=O)Nc2ncc(Cl)cc2Cl)c1C (stereo not drawn)	–	–	–	–	–
Cn1c(=O)c2c(SCc3ccccn3)nc(C3CC3)nc2n(C)c1=O	–	–	·	–	–
COc1ccc(-c2c3c(nc4sc5c(=O)[nH]c(C)nc5c24)CCC3)cc1	–	57	–	–	–
CCc1nnc(NC(=O)c2ccc(N(C)S(=O)(=O)c3ccccc3)cc2)s1	·	·	–	·	·
COc1ccc2c(c1)c1ncn(CCc3ccccc3)c(=O)c1n2C	–	92.1	–	–	58.5
Cc1ccc(C)c(S(=O)(=O)NCc2ccc(C(=O)N3CCCCC3C)cc2)c1 (stereo not drawn)	–	–	–	–	57.1
O=C(O)c1cnn2c1NC(c1cccs1)CC2C(F)(F)F (stereo not drawn)	–	–	–	–	–
CCOc1ccc(C(=O)N2CCCN(C(=O)c3ccc(OCC)cc3)CC2)cc1	–	61	–	–	–
O=C(NCCC1=CCCCC1)c1ccc2c(c1)N(Cc1ccccc1)C(=O)CS2	–	74.8	–	–	–
O=C(CCc1ccc(S(=O)(=O)NCCc2ccccc2)cc1)NCc1ccc2c(c1)OCO2	–	82.7	–	–	82.3
CC(C)NC(=O)c1cc2c(-c3ccc(Cl)cc3)nn(C)c2s1	–	–	·	–	–
CCN=C1Sc2nc3ccc(OCC)cc3cc2CN1CCOC	–	96	–	–	91
COc1ccccc1OCC(=O)NCc1cccs1	–	–	–	–	58.6
c1ccc(Cn2ncc3c2ncn2c(-c4ccncc4)nnc32)cc1	–	–	·	–	85.3
CN(C)CCCNC(CC(=O)Nc1cccc([N+](=O)[O-])c1)C(=O)O (stereo not drawn)	·	·	–	·	·
COC(=O)CNC(=O)C(C)NC(=O)OCc1ccccc1 (stereo not drawn)	–	–	–	–	–
CCOc1ccc(N2CC(C(=O)Nc3cccc(C)c3C)CC2=O)cc1 (stereo not drawn)	–	–	–	–	–
O=C(Nc1ccc2c(c1)OCO2)c1cccc(S(=O)(=O)N2CCCC2)c1	–	–	–	–	–
SMILES	CYP2C19 act	CYP2C9 inhib	Pyk2 oligo antag	CYP2C9 act	CYP2C19 inh
Cc1ccc(-n2c(SCC(=O)OC(C)C)nnc2-c2ccco2)cc1	–	–	–	2.3	–
O=C(Cn1nnc(-c2cccs2)n1)NCCc1ccccc1	·	·	–	·	·
O=C(/C=C/c1ccccc1)NC(=S)Nc1ccc(N2CCOCC2)cc1	–	–	–	–	–
COC(=O)c1cc(Br)c(=O)n(-c2ccc(C(C)=O)cc2)c1	–	–	·	–	–
Cc1cccc(N2CCN(C(=O)CCNC(=O)Cn3ccc4ccccc4c3=O)CC2)c1C	–	–	–	–	–
Cc1ccc(-n2c(SCC(=O)OC(C)C)nnc2-c2ccccn2)cc1	–	–	–	–	50.6
CS(=O)(=O)N(CC(=O)Nc1ccccc1C(=O)N1CCOCC1)c1ccc2c(c1)OCO2	–	–	–	–	–
COCCn1c(C)cc(C(=O)COC(=O)c2ccc3ncsc3c2)c1C	–	–	–	2	–
CC1=C(C(=O)OCc2ccccc2)C(c2ccc(N(C)C)cc2)NC(=O)N1 (stereo not drawn)	·	·	–	·	·
COc1ccc(CCNC(=O)c2cc(-c3ccccc3OC)on2)cc1OC	–	–	–	–	–
